Compound activity (PubChem BioAssay)
TRPV1 agonist = agonists of human vanilloid receptor 1 (TRPV1) | Q8NER1 | TRPV1-expressing cells, Fluo-8 calcium influx, agonist mode | actives 0.19% (n = 320,000) | activation, % at 8.33 µM; in the data active = activation above about 80%; inconclusive = between about 30% and that limit; also: 0% is about no effect
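TRPV1-expressing cells were cultured overnight at 35.5C and loaded with Fluo-8 calcium dye for 40 to 90 min at room temperature. After a 10 s baseline, compound was added and calcium influx was read kinetically for 3 min (ex 480/em 520 nm).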
KCNH2 3.1 inh = blocks the human KCNH2 3.1 channel isoform; U2OS KCNH2 3.1, thallium flux FluxOr; hits give low values; activity change, % (tested at about 1.8 µM); actives 0.95% (n = 340,000);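 active = maximum activity change below -70%; inconclusive = maximum activity change from -70% to -50%; inactive = maximum activity change above -50%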;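 also: thallium influx rate constant from kinetic fluorescence after stimulation buffer; % is scaled to controls: 0 for no effect and ±100 for the full control effect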
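Normalized rate constant (relative to positive and negative DMSO controls) derived from a 2 min kinetic fluorescence read after stimulation; U2OS cells expressing the 3.1 isoform via virus at 1.77 x 10^8 /mL.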
TRPV1 potentiator = potentiators of human vanilloid receptor 1 (TRPV1). Q8NER1. TRPV1-expressing cells, Fluo-8 calcium influx, capsaicin EC20 potentiation. potentiation, % at 8.33 µM. actives 0.02% (n = 320,000); in the data active = potentiation above about 80%; inconclusive = between about 30% and that limit; also: 0% is about no effect
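Cells expressing TRPV1 were dye-loaded with Fluo-8 and read kinetically: 10 s baseline, 3 min after compound (agonist portion), then 2 min after EC20 capsaicin (allosteric enhancer portion). Calcium-bound dye fluorescence at 480/520 nm.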
hERG WT inh = blocks the wildtype human KCNH2 potassium channel; Q12809; U2OS, BacMam KCNH2, thallium flux FluxOr; hits give low values; activity change, % at 1.84 µM; actives 0.37% (n = 340,000); AID 720551;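 active = maximum activity change below -70%; inconclusive = maximum activity change between -70% and -50%; inactive = maximum activity change above -50%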; also: % is scaled to controls: 0 for no effect and ±100 for the full control effect
Target sequence (Q12809 whole entry, looked up): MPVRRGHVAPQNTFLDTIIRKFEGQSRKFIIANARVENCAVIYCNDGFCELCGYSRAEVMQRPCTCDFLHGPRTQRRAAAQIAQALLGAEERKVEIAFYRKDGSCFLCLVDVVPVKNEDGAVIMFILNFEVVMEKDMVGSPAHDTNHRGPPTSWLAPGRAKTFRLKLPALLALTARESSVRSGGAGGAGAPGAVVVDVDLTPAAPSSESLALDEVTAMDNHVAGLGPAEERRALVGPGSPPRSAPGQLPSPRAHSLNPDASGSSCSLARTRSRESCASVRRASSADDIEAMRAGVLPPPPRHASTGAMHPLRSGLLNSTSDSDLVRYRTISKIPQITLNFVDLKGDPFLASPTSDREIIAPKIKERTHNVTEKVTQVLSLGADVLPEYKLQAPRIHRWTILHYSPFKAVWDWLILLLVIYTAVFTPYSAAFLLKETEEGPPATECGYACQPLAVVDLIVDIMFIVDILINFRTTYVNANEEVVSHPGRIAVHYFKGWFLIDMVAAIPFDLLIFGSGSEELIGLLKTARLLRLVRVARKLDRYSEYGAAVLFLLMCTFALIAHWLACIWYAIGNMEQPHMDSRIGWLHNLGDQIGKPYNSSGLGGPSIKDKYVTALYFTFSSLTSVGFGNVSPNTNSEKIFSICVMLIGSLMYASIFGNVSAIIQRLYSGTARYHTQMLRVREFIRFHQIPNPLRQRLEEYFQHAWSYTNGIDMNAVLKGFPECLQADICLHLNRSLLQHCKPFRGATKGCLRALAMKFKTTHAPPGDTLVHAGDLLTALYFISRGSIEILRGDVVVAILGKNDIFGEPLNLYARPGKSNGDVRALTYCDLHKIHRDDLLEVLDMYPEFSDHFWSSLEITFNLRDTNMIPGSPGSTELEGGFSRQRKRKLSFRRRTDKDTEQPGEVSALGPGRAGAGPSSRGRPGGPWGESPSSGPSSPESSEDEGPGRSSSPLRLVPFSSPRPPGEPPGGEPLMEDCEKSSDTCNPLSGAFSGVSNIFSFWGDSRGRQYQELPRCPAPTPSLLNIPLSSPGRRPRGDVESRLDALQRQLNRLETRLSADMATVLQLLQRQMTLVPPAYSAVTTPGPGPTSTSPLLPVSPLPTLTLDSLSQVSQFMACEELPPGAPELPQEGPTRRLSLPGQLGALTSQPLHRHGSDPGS
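U2OS cells transduced with wild-type KCNH2 virus are loaded with FluxOr dye for 45 min, and thallium flux is measured in kinetic reads before and after stimulation buffer. Rate constants are normalized to DMSO controls.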
* marks the source's active call; other numbers are inactive results; ? = inconclusive; . = no result given. Rows were chosen to be rich in hits. Some 1.3% of all compounds tested hit in one or more screens of this group.

SMILES	TRPV1 agonist	KCNH2 3.1 inh	TRPV1 potentiator	hERG WT inh
O=C(CC1SC(=Nc2ccc(OC(F)F)cc2)N(CCN2CCOCC2)C1=O)Nc1ccc(F)cc1F (stereo unspecified)	4.5	-113.6*	28.6	-101.3*
O=C(NN=C1CCCCCC1)c1cc(-c2ccccc2)nc2ccccc12	-1.5	0.6	9.4	-2.6
O=C(CN1CCN(c2nc(-c3ccc(F)cc3)cs2)CC1)Nc1ccc2c(c1)OCO2	14.4	-124.0*	-3.8	-0.8
NC(=S)N/N=C1\CCSc2ccc(Cl)cc21	-5.0	4.7	8.3	1.7
COc1cccc(C(NC(C)=O)c2ccc3cccnc3c2O)c1 (stereo unspecified)	0.5	-4.5	4.5	-81.9*
COc1ccccc1/C=C/CN1CCC(Oc2cc(C(=O)NC3CC3)ccc2OC)CC1	1.5	-100.9*	2.0	-120.3*
Cc1cc(Nc2cccc(Cl)c2Cl)n2ncnc2n1	2.3	-3.1	7.0	-221.7*
O=C(Nc1cc(C(F)(F)F)ccc1-n1cncn1)c1cn2ccccc2n1	.	-207.1*	.	-151.6*
CCC(C)Sc1ccc([C@H]2N[C@@](CC(C)C)(C(=O)OC)[C@H]3C(=O)N(C)C(=O)[C@@H]23)cc1 (stereo partly specified)	27.7	-6.9	21.9	3.0
CCOc1ccc2cc(S(=O)(=O)n3ccnc3C)ccc2c1	-1.7	-4.6	-0.1	-3.4
COc1ccc(NC(=O)CSc2n[nH]c(=O)n2C2CC2)cc1OC	-4.1	-0.6	8.6	-10.7
Clc1ccc(CN2CCCCCC2)cc1	-0.5	4.9	-11.9	-3.7
COc1ccc(C2C(C#N)=C(N)Nc3nc4ccccc4n32)cc1 (stereo unspecified)	-4.0	11.5	-3.7	-112.9*
CCOc1ccc(Br)cc1S(=O)(=O)Nc1cccc(S(=O)(=O)N2CCOCC2)c1	.	-9.2	.	-223.1*
CC1CCN(S(=O)(=O)c2ccc(C(=O)NC3CCS(=O)(=O)C3)cc2)CC1 (stereo unspecified)	0.9	-78.9*	-5.3	-3.4
O=C(NC1CCS(=O)(=O)C1)c1ccc(S(=O)(=O)N2CCCC2)cc1 (stereo unspecified)	0.0	26.2	2.0	-8.3
CCOC(=O)Oc1c(OC)cc(C(=O)O[C@@H]2C[C@@H]3CN4CCc5c([nH]c6cc(OC)ccc56)[C@H]4C[C@@H]3[C@H](C(=O)OC)[C@H]2OC)cc1OC	-2.0	-7.3	6.9	-18.6
Cc1ccccc1NC(=O)Cc1nc(COC(=O)CSc2ccc(F)cc2)cs1	.	-2.3	.	3.8
CCN1CCN(c2nc3sc4c(c3c(=O)n2-c2ccc(OC)cc2)CCCCC4)CC1	25.6	-71.4*	-27.4	-0.4
CCCOc1ccc(S(=O)(=O)NCCCN2CCOCC2)c2ccccc12	10.4	-13.3	-7.0	-206.4*
O=C(CCCNC(=O)/C(=C/c1ccc(F)cc1)NC(=O)c1ccccc1)OCc1ccccc1	-0.3	-1.1	2.2	-137.5*
COc1ccc(NC(=O)CS(=O)c2cccc(C(F)(F)F)c2)cc1 (stereo unspecified)	11.5	4.3	-0.6	-7.0
OCC1(CCc2ccccc2)CCCN(CCCC(F)(F)F)C1 (stereo unspecified)	8.7	-10.4	-6.4	42.4
COc1ccccc1-c1cccc([C@@H]2C[C@H]3[C@H](CON3C)CN2C)c1	.	-1.1	.	-0.7
CCOC(=O)C1(Cc2cccc(OC)c2)CCCN(Cc2cc(OC)c(O)c(OC)c2)C1 (stereo unspecified)	-3.5	-193.4*	2.5	-134.1*
SMILES	TRPV1 agonist	KCNH2 3.1 inh	TRPV1 potentiator	hERG WT inh
O=C(CN1CCC(C(=O)c2ccc(F)cc2)CC1)Nc1ccccc1	10.3	-20.2	-12.0	-3.5
COc1ccc(-c2cc(C(=O)NCC(c3ccco3)N(C)C)c3ccccc3n2)cc1OC (stereo unspecified)	0.3	-18.3	4.1	-2.4
CCOC(=O)[C@H]1[C@H]2COc3ccc(OC)cc3[C@@H]2N2C(=O)c3cc(OC)c(OC)cc3NC(=O)[C@@]12C	-1.4	6.8	6.6	10.6
NCCCn1c(C(=O)c2cc(Cl)c(N)c(Cl)c2)c2ccc([N+](=O)[O-])cc2[n+]1[O-]	8.0	-6.7	24.7	25.4
CC(=O)c1cc(-c2ccc(F)cc2)n(CCC(=O)Nc2cccnc2)c1C	81.4*	.	-26.1	12.0
CCN1/C(=C\c2ccc3cc(C)ccc3[n+]2CC)Sc2cc(C)c(C)cc21	5.1	4.9	11.6	-126.4*
O=C1CC(c2ccco2)CC2=C1C(c1cccnc1)n1nc(C(F)(F)F)nc1N2 (stereo unspecified)	7.7	.	-10.3	.
